We go through 5 compounds from PubChem BioAssay (EPA / NIEHS).

Usually AC50 stands for the midpoint of the concentration-response curve, whichever way the signal moves.

Read-out in assay [1]: Human Leukocyte Antigen - DR isotype (HLADR), HLA-DRA (gene 3122)
Put plainly: BSK_CASM3C_HLADR: BioMAP Diversity Plus: CASM3C Assay for Human Leukocyte Antigen - DR isotype (HLADR) Biomarker Activity (AID 2283043).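 Note: cell-surface HLA-DR protein level quantified by ELISA.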 The settings on record: primary human coronary artery smooth muscle cells; actives raise or lower the signal.

Read-out in assay [2]: Macrophage colony-stimulating factor (MCSF), CSF1 (gene 1435)
The assay can be described thus: BSK_CASM3C_MCSF: BioMAP Diversity Plus: CASM3C Assay for Macrophage colony-stimulating factor (MCSF) Biomarker Activity (AID 2283044).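 Note: M-CSF protein amount quantified by ELISA after 24 h exposure.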 The settings on record: primary human coronary artery smooth muscle cells; actives raise or lower the signal.

Read-out in assay [3]: Low-density lipoprotein receptor (LDLR), LDLR (gene 3949)
Put plainly: BSK_CASM3C_LDLR: BioMAP Diversity Plus: CASM3C Assay for Low-density lipoprotein receptor (LDLR) Biomarker Activity (AID 2283045).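 Note: LDLR protein level on the cell surface quantified by ELISA.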 As to conditions: primary human coronary artery smooth muscle cells; actives raise or lower the signal.

Read-out in assay [4]: Monocyte Chemoattractant Protein-1 (MCP1), CCL2 (gene 6347)
The assay can be described thus: BSK_CASM3C_MCP1: BioMAP Diversity Plus: CASM3C Assay for Monocyte Chemoattractant Protein-1 (MCP1) Biomarker Activity (AID 2283046).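 Note: MCP-1 level quantified by ELISA 24 h after dosing.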 As to conditions: primary human coronary artery smooth muscle cells; actives raise or lower the signal.

Assay [5] can be described thus: BSK_CASM3C_Proliferation: Cell Proliferation Assessment in the BioMAP Diversity Plus: CASM3C Assay (AID 2283047).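 Note: sulforhodamine B total protein stain as relative cell number at 560 nm; sub-confluent cells exposed 48 h before staining; fitted both ways against DMSO so gain or loss of cell number.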 The settings on record: primary human coronary artery smooth muscle cells.
Read-out in assay [6]: Monokine induced gamma interferon (MIG), CXCL9 (gene 4283)
Put plainly: BSK_CASM3C_MIG: BioMAP Diversity Plus: CASM3C Assay for Monokine induced gamma interferon (MIG) Biomarker Activity (AID 2283048).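 Note: MIG protein level measured by ELISA.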 As to conditions: primary human coronary artery smooth muscle cells; actives raise or lower the signal.

Read-out in assay [7]: serum amyloid A (SAA), SAA1 (gene 6288)
The assay can be described thus: BSK_CASM3C_SAA: BioMAP Diversity Plus: CASM3C Assay for serum amyloid A (SAA) Biomarker Activity (AID 2283049).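 Note: SAA protein level quantified by ELISA.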 As to conditions: primary human coronary artery smooth muscle cells; actives raise or lower the signal.

Assay [8] is described as follows: BSK_CASM3C_SRB: Viability Assessment in the BioMAP Diversity Plus: CASM3C Assay (AID 2283050).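 Note: total protein by SRB staining as cytotoxicity measure in parallel cultures; cells exposed to compound for 24 h.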 As to conditions: primary human coronary artery smooth muscle cells.
Read-out in assay [9]: Thrombomodulin, THBD (gene 7056)
Put plainly: BSK_CASM3C_Thrombomodulin: BioMAP Diversity Plus: CASM3C Assay for Thrombomodulin Biomarker Activity (AID 2283051).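 Note: thrombomodulin protein level measured by ELISA 24 h after dosing.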 The settings on record: primary human coronary artery smooth muscle cells; actives raise or lower the signal.

Read-out in assay [10]: Tissue Factor, F3 (gene 2152)
Put plainly: BSK_CASM3C_TissueFactor: BioMAP Diversity Plus: CASM3C Assay for Tissue Factor Biomarker Activity (AID 2283052).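 Note: cell surface tissue factor protein level read by ELISA.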 The settings on record: primary human coronary artery smooth muscle cells; actives raise or lower the signal.

Read-out in assay [11]: Interferon-gamma inducible Protein 10 (IP10), CXCL10 (gene 3627)
The assay can be described thus: BSK_hDFCGF_IP10: BioMAP Diversity Plus: hDFCGF Assay for Interferon-gamma inducible Protein 10 (IP10) Biomarker Activity (AID 2283053). As to conditions: primary human foreskin fibroblasts; actives raise or lower the signal. In short, it runs like this:
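ELISA read-out of IP-10 (CXCL10) from primary human skin fibroblasts, 24 h after compound addition. Gain or loss of signal versus DMSO baseline, bidirectional curve fitting.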

Read-out in assay [12]: Urokinase-type plasminogen activator receptor (uPAR), PLAUR (gene 5329)
The assay can be described thus: BSK_CASM3C_uPAR: BioMAP Diversity Plus: CASM3C Assay for Urokinase-type plasminogen activator receptor (uPAR) Biomarker Activity (AID 2283054).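 Note: cell-surface uPAR protein level quantified by ELISA.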 The settings on record: primary human coronary artery smooth muscle cells; actives raise or lower the signal.

Read-out in assay [13]: Vascular cell adhesion molecule 1 (VCAM1), VCAM1 (gene 7412)
Put plainly: BSK_CASM3C_VCAM1: BioMAP Diversity Plus: CASM3C Assay for Vascular cell adhesion molecule 1 (VCAM1) Biomarker Activity (AID 2283055).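 Note: VCAM-1 protein level quantified by ELISA on the cells.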 As to conditions: primary human coronary artery smooth muscle cells; actives raise or lower the signal.

Read-out in assay [14]: Collagen III, COL3A1 (gene 1281)
Put plainly: BSK_hDFCGF_CollagenIII: BioMAP Diversity Plus: hDFCGF Assay for Collagen III Biomarker Activity (AID 2283056). The settings on record: primary human foreskin fibroblasts; actives raise or lower the signal. In short, it runs like this: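 Human foreskin primary fibroblasts were exposed to test chemicals for 24 h, after which collagen III was quantified by ELISA. Activity was fitted bidirectionally against DMSO as negative control and baseline.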

Read-out in assay [15]: Epidermal growth factor receptor (EGFR), EGFR (gene 1956)
Put plainly: BSK_hDFCGF_EGFR: BioMAP Diversity Plus: hDFCGF Assay for Epidermal growth factor receptor (EGFR) Biomarker Activity (AID 2283057). As to conditions: primary human foreskin fibroblasts; actives raise or lower the signal. An outline of the steps: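 ELISA readout of EGFR on human dermal fibroblasts (primary foreskin cells), 24 h post-dosing; bidirectional curve fit vs DMSO baseline, gain or loss of signal scored.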

Read-out in assay [16]: Interleukin-8 (IL8), CXCL8 (gene 3576)
The assay can be described thus: BSK_hDFCGF_IL8: BioMAP Diversity Plus: hDFCGF Assay for Interleukin-8 (IL8) Biomarker Activity (AID 2283058). As to conditions: primary human foreskin fibroblasts; actives raise or lower the signal. In short, it runs like this:
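hDFCGF human dermal fibroblasts; 24 h chemical exposure; IL-8 by ELISA; bidirectional curve fit vs DMSO baseline; gain or loss of signal scored.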

A short description of assay [17]: BSK_hDFCGF_Proliferation: Cell Proliferation Assessment in the BioMAP Diversity Plus: hDFCGF Assay (AID 2283059).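 Note: curves fitted for both rise and fall of signal versus DMSO baseline.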 The settings on record: primary human foreskin fibroblasts. An outline of the steps: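 Primary human foreskin fibroblasts, sub-confluent; […]; 10% TCA fix, 0.1% SRB stain, A560 total protein. Gain/loss fitted bidirectionally vs DMSO control.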

Read-out in assay [18]: Macrophage colony-stimulating factor (MCSF), CSF1 (gene 1435)
Put plainly: BSK_hDFCGF_MCSF: BioMAP Diversity Plus: hDFCGF Assay for Macrophage colony-stimulating factor (MCSF) Biomarker Activity (AID 2283060). As to conditions: primary human foreskin fibroblasts; actives raise or lower the signal. An outline of the steps:
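Human foreskin primary fibroblasts were treated with test chemical for 24 h, and M-CSF was then measured by ELISA. Data were fitted bidirectionally against DMSO as the negative control and activity baseline.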

Assay [19] is described as follows: BSK_hDFCGF_SRB: Viability Assessment in the BioMAP Diversity Plus: hDFCGF Assay (AID 2283061).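 Note: cells exposed to compound for 24 h before the read.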 The settings on record: primary human foreskin fibroblasts. An outline of the steps:
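Human foreskin primary fibroblasts were treated with compound and assessed 24 h after dosing. Total protein was measured by sulforhodamine B staining (0.1% SRB after 10% TCA fixation, 560 nm read) as a cytotoxicity marker, with bidirectional fitting against DMSO baseline.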

Read-out in assay [20]: TIMP metallopeptidase inhibitor 1 (TIMP1), TIMP1 (gene 7076)
Put plainly: BSK_hDFCGF_TIMP1: BioMAP Diversity Plus: hDFCGF Assay for TIMP metallopeptidase inhibitor 1 (TIMP1) Biomarker Activity (AID 2283062). The settings on record: primary human foreskin fibroblasts; actives raise or lower the signal. In short, it runs like this: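 Primary human foreskin fibroblasts in the hDFCGF system were dosed with compound for 24 h, then TIMP-1 was measured by ELISA. Activity was fitted bidirectionally relative to DMSO control; parallel SRB staining assessed cytotoxicity.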

Molecules are shown by their SMILES. The source made the active and inactive calls. Rule for the calls: active = hit-call score of the fitted dose curve at least 0.9, where 1 is the maximum; inactive = score below 0.9.

For the compound `Oc1ccc2ccccc2c1`, the result in assay [1], in assay [2], in assay [3], in [4], in assay [5] and in [6] was inactive. Besides, the outcome in [7], in [8], in [9], in assay [10], in [11] and in assay [12] was inactive. The outcome in assay [13], in assay [14], in assay [15], in assay [16], in assay [17] and in [18] was inactive. The result in assay [19] and in assay [20] was inactive.

Consider `CO[C@H]1/C=C/O[C@@]2(C)Oc3c(C)c(O)c4c(O)c(c(/C=N/N5CCN(C)CC5)c(O)c4c3C2=O)NC(=O)/C(C)=C\C=C\[C@H](C)[C@H](O)[C@@H](C)[C@@H](O)[C@@H](C)[C@H](OC(C)=O)[C@@H]1C`, for which the outcome in assay [1], in [2], in [3], in assay [4], in assay [6] and in [7] was inactive. For the same compound, the outcome in assay [8], in [9], in [10], in assay [11], in assay [12] and in assay [13] was inactive. Also, the outcome in [14], in [15], in [16], in assay [18], in assay [19] and in assay [20] was inactive. Further, the concentration at half-maximal activity (AC50) is 4.51 µM (active) in [5] and 19.4 µM (active) in [17].

In the case of `Clc1ccccc1C(c1ccccc1)(c1ccccc1)n1ccnc1`, the AC50 in assay [1] is 28 µM (active); in assay [2], 32.6 µM (active); in assay [3], 36.9 µM (active); in [4] it was 34.4 µM (active); in [5], 22.5 µM (active); in assay [6], 39.2 µM (active). For the same compound, the AC50 in [7] is 27.1 µM (active); in [8], 29.1 µM (active); in [9], 4.88 µM (active); in assay [10], 20 µM (active); in assay [11], 9.81 µM (active); in [12], 28.4 µM (active). The half-maximal activity concentration (AC50) in assay [13] was 31.9 µM (active); in assay [14], 5.5 µM (active); in assay [16], 9.77 µM (active); in [17] it was 5.53 µM (active); in assay [18], 5.68 µM (active); in [19] it was 9.78 µM (active). For the same compound, the AC50 in [20] was 9.85 µM (active). Further, the result in assay [15] was inactive.

Consider `CCN(Cc1cccnc1)C(=O)c1cccc(Cl)c1[C@]1(C)C(=O)N(Cc2ccc(OC)cc2OC)c2ccc(Cl)cc21`, for which the AC50 in assay [1] was 29.8 µM (active); in assay [3], 1.39 µM (active); in assay [5] it was 12.6 µM (active); in assay [11], 7.05 µM (active); in [13], 5.43 µM (active); in [15], 5.95 µM (active). Besides, the half-maximal activity concentration (AC50) in assay [17] is 5.1 µM (active); in assay [18] it was 5.49 µM (active). In addition, the outcome in assay [2], in assay [4], in assay [6], in assay [7], in [8] and in assay [9] was inactive. The result in assay [10], in [12], in assay [14], in assay [16], in [19] and in assay [20] was inactive.

With `OCCO`, the outcome in assay [1], in assay [2], in assay [3], in [4], in assay [5] and in assay [6] was inactive. In addition, the outcome in assay [7], in [8], in assay [9], in assay [10], in [11] and in assay [12] was inactive. The result in [13], in assay [14], in assay [15], in assay [16], in assay [18] and in assay [19] was inactive. Also, the result in [20] was inactive. For the same compound, the half-maximal activity concentration (AC50) in [17] was 20.1 µM (active).
